3T3 cytotox = kills NIH 3T3 cells. NIH 3T3 viability, CellTiter-Glo ATP luminescence, 48-72 h. AID 1345082. Potency, µM (highest dose often 96.7 µM), inactives show at the top dose activity change, negative = cytotoxicity, actives largely listed as inhibitors. actives 4.3% (n = 94,000); note: % is set by controls: 0 for no effect and ±100 for the full control effect; nearly all actives have a fitted effect of over 55% in size
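NIH 3T3 cells at 400 cells/well received 23 nL of compound by pintool and were incubated 48 or 72 h at 37 °C. Viability was read as ATP-coupled CellTiter-Glo luminescence.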
HEK293 tox = kills HEK 293 cells | HEK 293 viability, ATP luminescence (CellTiter-Glo), 48-72 h | Potency, µM (doses to about 115 µM), for inactives: at the highest dose activity change, negative = cytotoxicity, most hits filed as inhibitors | actives 6.6% (n = 94,000) | AID 1345083; note: % is set by controls: 0 for no effect and ±100 for the full control effect; nearly all actives have a fitted effect of over 60% in size
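Luminescence from cellular ATP, measured with CellTiter-Glo, indicates HEK 293 viability. Cells plated at 250 cells/well are treated with compound for 48 or 72 hr at 37 degree Celsius before reagent addition.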
hNpr1 antagonist = human Npr1 receptor antagonism. P16066. HEK293 hNpr1 GloSensor cGMP, ANP-stimulated luminescence. Potency, µM (series often up to 46.3 µM), for inactives: at the highest dose activity change, negative = inhibition, usual class: inhibitors. actives 1.6% (n = 76,000). AID 1347048; calls by dose curve; note: % is set by controls: 0 for no effect and ±100 for the full control effect; nearly all actives have a fitted effect of over 60% in size
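Compound pre-incubated 30 min at room temperature on GloSensor-loaded HEK293 cells stably carrying hNpr1 and the pGS-40F cGMP biosensor. Stimulation uses hNppA at 0.1 nM final; luminescence is taken at baseline and 20 min post-agonist.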
FLuc inh = blocks purified firefly luciferase enzyme activity | purified P. pyralis luciferase, luminescence, biochemical | AID 1347043 | actives 2.5% (n = 76,000) | Potency, µM (titrated, usually from 115 µM), usual class: inhibitors | P08659; note: % is set by controls: 0 for no effect and ±100 for the full control effect; nearly all actives have a fitted effect of over 65% in size
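Purified P. pyralis luciferase (10nM final) in 50mM Tris acetate pH 7.5, 10mM Mg acetate, 0.01% Tween-20, 0.05% BSA with 10uM D-luciferin and 10uM ATP. Compounds titrated qHTS. Luminescence imaged on CCD.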
Npr1 antag conf = confirmation of human Npr1 natriuretic peptide receptor antagonists | shares compounds with hNpr1 antagonist | Potency, µM (series often up to 57.6 µM), without a hit: at the top dose activity change, negative = inhibition, actives largely listed as inhibitors | HEK293 hNpr1 cGMP GloSensor luminescence, ANP-stimulated | actives 76% (n = 1,400); calls by dose curve; note: nearly all actives have a fitted effect of over 70% in size
NPR2 antag = antagonizes human Npr2, subtype selectivity check; HEK293 hNpr2 GloSensor cGMP luminescence, CNP-stimulated; Potency, µM (series often up to 57.6 µM), inactives show top-dose activity change, negative = inhibition, usual class: inhibitors; AID 1347046; actives 67% (n = 1,400); shares compounds with hNpr1 antagonist; calls by dose curve; note: nearly all actives have a fitted effect of over 70% in size
Target sequence (P20594 whole entry, looked up): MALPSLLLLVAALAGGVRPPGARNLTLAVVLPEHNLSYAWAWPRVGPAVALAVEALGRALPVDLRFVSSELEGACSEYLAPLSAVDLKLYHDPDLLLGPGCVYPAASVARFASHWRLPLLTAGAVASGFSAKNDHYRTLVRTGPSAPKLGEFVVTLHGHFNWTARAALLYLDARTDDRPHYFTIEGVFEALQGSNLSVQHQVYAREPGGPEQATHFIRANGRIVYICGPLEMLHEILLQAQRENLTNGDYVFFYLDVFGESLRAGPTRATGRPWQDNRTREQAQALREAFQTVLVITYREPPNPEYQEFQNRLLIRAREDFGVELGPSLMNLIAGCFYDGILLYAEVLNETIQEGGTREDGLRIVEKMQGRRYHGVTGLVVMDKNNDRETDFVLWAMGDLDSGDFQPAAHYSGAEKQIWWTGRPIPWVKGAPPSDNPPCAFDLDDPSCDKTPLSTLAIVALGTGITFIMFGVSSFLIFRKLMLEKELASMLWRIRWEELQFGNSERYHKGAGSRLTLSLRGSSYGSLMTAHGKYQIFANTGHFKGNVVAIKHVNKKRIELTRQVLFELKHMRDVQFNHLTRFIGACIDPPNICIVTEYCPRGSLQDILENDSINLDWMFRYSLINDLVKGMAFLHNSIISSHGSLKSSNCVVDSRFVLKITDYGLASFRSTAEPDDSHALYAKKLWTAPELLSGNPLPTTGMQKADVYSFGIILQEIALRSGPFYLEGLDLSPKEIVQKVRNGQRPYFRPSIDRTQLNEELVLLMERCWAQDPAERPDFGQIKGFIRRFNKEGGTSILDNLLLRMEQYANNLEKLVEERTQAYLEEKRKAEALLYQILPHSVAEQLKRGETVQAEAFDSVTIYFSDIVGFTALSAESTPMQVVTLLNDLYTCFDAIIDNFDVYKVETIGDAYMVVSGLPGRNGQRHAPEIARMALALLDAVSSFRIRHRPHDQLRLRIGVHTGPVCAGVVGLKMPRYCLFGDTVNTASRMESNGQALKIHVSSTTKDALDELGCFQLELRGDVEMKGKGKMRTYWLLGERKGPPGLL
FLuc inh counter = inhibits firefly luciferase, false Npr1 antagonist flag. purified FLuc enzyme, luminescence, Km substrate. Potency, µM (highest dose often 57.6 µM), for the others: top-dose activity change, negative = inhibition, most hits filed as inhibitors. actives 0.7% (n = 1,400). shares compounds with hNpr1 antagonist. AID 1347047; note: 0% is about no effect
GloSensor ctrl = control cell line activity, Npr1 antagonist counter-screen | shares compounds with hNpr1 antagonist | HEK293 GloSensor cGMP, SNP-stimulated, luminescence | Potency, µM (top dose mostly 57.6 µM), inactives show at the top dose activity change, negative = inhibition, hits mostly inhibitors | actives 69% (n = 1,400); calls by dose curve; note: % is set by controls: 0 for no effect and ±100 for the full control effect; nearly all actives have a fitted effect of over 70% in size
Starred values were filed as active, the others as inactive; i = inactive; ? = inconclusive; nt = no result shown; [ ] = remark or other dose. A selection: hits, their analogues and other compounds. The true share with any hit is near 11%. Unless noted, calls come from the whole dose curve; as a rule, active = well fitted curve in the direction sought with a large enough effect; inconclusive = small, poorly fitted or top-dose-only effect, or another doubt; inactive = no such curve, though single readings can be large; an effect the other way counts as inactive or inconclusive. Potency is the fitted concentration of half-maximal effect.

SMILES | 3T3 cytotox | HEK293 tox | hNpr1 antagonist | FLuc inh | Npr1 antag conf | NPR2 antag | FLuc inh counter | GloSensor ctrl
CN(C)c1ccc2c(c1)CN(C(=O)c1cnccn1)CCO2 | -19% | -4% | nt | nt | nt | nt | nt | nt
O=C(c1cc(F)ccc1F)N1CCC2(CC1)N=C(c1ccc(Cl)cc1)NO2 | ? | ? | 16µM* | i | 24µM* | 22µM* | -3% | 24µM*
COc1ccc2c(c1)C(COCc1ccc(C(=O)O)cc1)CC(C)(C)O2 (stereo unspecified) | ? | i | nt | nt | nt | nt | nt | nt
Cc1nn2c(c1-c1ccccc1OCc1ccccc1)N(Cc1ccc(C(=O)O)s1)CCC2 | 32µM* | 35µM* | 6.3µM* | i | 5.4µM* | 7.7µM* | -9% | 6.1µM*
Cc1ccc(-c2noc([C@@H]3Cc4nc[nH]c4CN3C(=O)CCCC(=O)O)n2)cc1 | -15%[174 µM] | -5%[172 µM] | -3%[70.6 µM] | ? | nt | nt | nt | nt
O=C(Nc1ccc(Cl)cc1Cl)c1cn2c(n1)CN(C(=O)c1ccccc1)CC2 | ? | ? | nt | nt | 22µM* | 22µM* | -10% | 19µM*
Cc1ncccc1-c1nc2cc(C(=O)N(C)C)ccc2o1 | ? | -24%[172 µM] | nt | nt | nt | nt | nt | nt
O=C(c1cc(F)ccc1F)N1CCC(Cc2nc(-c3ccc(F)cc3)no2)CC1 | ? | ? | 3.2µM* | i | 3.1µM* | 4.8µM* | 4% | 3.1µM*
CC(=O)N1CCc2cc(S(=O)(=O)NCCCC(=O)N3CCC(CCOc4ccccc4)C3)ccc21 (stereo unspecified) | ? | ? | 5.6µM* | i | 5.4µM* | 6.1µM* | 7% | 4.8µM*
O=C(c1ccccc1)N1CCNc2cnc(Nc3cccc(F)c3)nc2C1 | ? | ? | 13µM* | i | 13µM* | 18µM* | -15%[86.2 µM] | 16µM*
CC1=C[C@@H](CN2CCN(c3ncccn3)CC2)[C@H](C(C)C)C[C@H]1Cc1nnc(-c2ccccc2F)o1 | 40µM* | 32µM* | -21% | i | ? | ? | -2% | 27µM*
CC(C)c1ccc(NC(=O)C2CCN(c3cc(C(F)(F)F)ncn3)CC2)cc1 | ? | ? | 7.1µM* | i | 7.7µM* | 8.6µM* | 5% | 4.8µM*
COc1ccc(C2Cn3nnc(C(=O)N4CCN(C(=O)Cc5ccccc5C)CC4)c3CO2)cc1 (stereo unspecified) | -13% | ? | ? | i | 22µM* | 22µM* | -2% | 24µM*
N#Cc1cccnc1N1CCC(CO)(Cc2ccccc2C(F)(F)F)CC1 | ? | ? | ? | i | 22µM* | 17µM* | -2% | -18%
COCCN1CCC2(CCC1=O)CCN(C(=O)Nc1cc(C)ccc1OC)CC2 | -34% | 2% | nt | nt | nt | nt | nt | nt
Cc1ccc(-c2ccc(O)cn2)c2cccnc12 | -41% | ? | ? | i | ? | ? | -3% | ?
COc1cccc(-c2noc(CC3CCN(C(=O)c4cc(Cl)ccc4F)CC3)n2)c1 | ? | ? | 8.9µM* | i | 12µM* | 19µM* | 0% | 14µM*
O=C1N(C2CCCCC2)C[C@H]2CN(S(=O)(=O)c3ccccc3)CCN12 | ? | ? | 4%[70.6 µM] | i | nt | nt | nt | nt
CN1c2cc(C(=O)NCc3cc(F)cc(F)c3)ccc2C(=O)N2CCCCC21 (stereo unspecified) | -12% | -6% | -5% | i | nt | nt | nt | nt
O[C@H]1CC[C@@H](Cc2cc(-c3ccc(F)cc3)on2)O[C@@H]1CNC1CCNCC1 | -29%[174 µM] | -24%[172 µM] | -23%[70.6 µM] | i | nt | nt | nt | nt
CC(C)NS(=O)(=O)c1ccc2c(c1)nc(-c1ccc(-c3ccn[nH]3)o1)n2C(C)C | ? | ? | -17% | i | nt | nt | nt | nt
